Reference: article PMC12136788
In all, about 24,000 sequences were measured (“enrichment r”: median about 0.99, highest 2% from about 3.7 on). Shown is part of a subset that was picked to be rich in the highest values.

B1: chr5:31803264:31803265:+_ENSMUSG00000064037_ENSMUST00000076949|mus_mus|FALSE|FALSE (ssRNA)
RNA: GGGAGUUCUACAGUCCGACGAUCUGGAAAUGAGGAAGCCAGGGCCUCAGUGAUGAUUGUCCCUGAAGCUGACCAGGUAAAUACUUCAAUCUGUCCAGGUGUGUCAAUCAAGACAUAUCUGAAUGUGUUCUGGGCCUUCUCAAUCAACAGAGGAUUGAGCAUCA
B2: 64960267_64960387_5255_CDS_ENSG00000171988_ENST00000542921|human|control|control (ssRNA)
RNA: GGGAGUUCUACAGUCCGACGAUCUGAGUGAGCUGGUUCUUCUCCUUUUUUACUGCGAAUAAGUCUACAUUCUCGACACUUUUGUAAAUUAGGCCCUAUCUCACAGCAGGAGUCAUCCUGUAAAAAGGAUUCCCCAGUUUGCUUCAACAGAGGAUUGAGCAUCA
B3: chr4:76721835:76721836:+_ENSG00000138768_ENST00000264904|hu_mus|hu_hu_hu_mus_True|98_108 (ssRNA)
RNA: GGGAGUUCUACAGUCCGACGAUCGUUGGCUGGGGUUUCUGAGAUGCCUCUGGAAUAUAACUCAUGUUUGCUAAUAAAUCCUAGUUUCUCUAUGAAAUUCUCUUUGCCAAUCCUCUUCUCUAUUAGUUGCUUUAGUUUCUCUUUCAACAGAGGAUUGAGCAUCA
B4: chr1:241675328:241675329:-_ENSG00000091483_ENST00000366560|hu_hu|FALSE|FALSE (ssRNA)
RNA: GGGAGUUCUACAGUCCGACGAUCGCUUUUAUUAACAUGAUCGUUGGGAUGCACAGGUAUCUUGCUGCCAAGUUCACCUCCUAACAUUUCAAUUGCUCUAUUGCUAAUGACUUCAUUUACAUUCAUAUUUGUCUGAGUUCCUGACAACAGAGGAUUGAGCAUCA
B5: 21460886_21461006_6735_CDS_ENSMUSG00000042453_ENSMUST00000161356|mouse|control|control (ssRNA)
RNA: GGGAGUUCUACAGUCCGACGAUCAGGAUUUUUGGUGCUUAUUUUACAGGUUGGCCCAGAGUAGCCCGGGUCACAUAUACACUUGGUUCCAUUGAUGCAGCUCCCGUGCCCAUAGCACAUCUCUUCACACUGGGGACCAAUGUACAACAGAGGAUUGAGCAUCA
B6: chr10:121586544:121586545:+_ENSG00000198825_ENST00000369080|hu_mus|motif|central (ssRNA)
RNA: GGGAGUUCUACAGUCCGACGAUCCGACUGCCUAAUCGAGGUGCUGACACAAUAAUCCCACAGCUUGGGAGAAUGUAAUCGGUUGGCCCUACGCUCUCUAAAGAAUUGGCUAGCUGCUUGUCUUCCUCCGACUUAGAAUUUGUACAACAGAGGAUUGAGCAUCA

Each binder was assayed against T1, UNK ZnF1-3 (human, UniProt Q9C0B0 31-174) (assay: nsRBNS (natural sequence RNA bind-n-seq); RBNS binding buffer (assumed for nsRBNS): 25 mM Tris pH 7.5, 150 mM KCl, 3 mM MgCl2, 0.01% Triton X-100, 500 ug/ml BSA, 20 U/ml SUPERase-In, 4 C; UNK is unkempt and MSI1 is Musashi-1; names of the RNAs are library labels; protein concentration not given here; high values mean tight binding).
T1 sequence: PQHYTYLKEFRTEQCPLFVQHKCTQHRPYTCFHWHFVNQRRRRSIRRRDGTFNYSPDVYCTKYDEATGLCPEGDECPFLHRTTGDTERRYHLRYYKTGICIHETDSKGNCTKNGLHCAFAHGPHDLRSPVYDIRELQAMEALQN

Binder | binding signal
B1 | 0.591 enrichment R
B2 | 0.8 enrichment R
B3 | 0.409 enrichment R
B4 | 0.465 enrichment R
B5 | 0.458 enrichment R
B6 | 1.12 enrichment R
